Assay results: PubChem BioAssay
Activity calls are given as the source filed them.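 The calls were made as follows, unless noted: active = mean inhibition above 46.5%, the solvent-only control mean plus 3 SD; inactive = the rest.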

What was measured:
[1] = tested on: transactivating tegument protein VP16 (Human herpesvirus 1); experiment: VP16 transactivation reporter inhibitors, counter-screen for SRC2 inhibitor project, cell-based, luminescence, single concentration (AID 652007; in the data active = inhibition above about 36%); settings: cell-based VP16 transactivation luciferase reporter, at 8.9 µM, hits give high values
[2] = molecular target: Nuclear receptor coactivator 2 (Homo sapiens) (UniProt Q15596); experiment: SRC2 coactivator transcriptional activity inhibitors, confirmation, cell-based, luminescence, HEK293, triplicate (AID 652008); settings: HEK293 GAL4-SRC2 luciferase reporter, at 8.9 µM, hits give high values;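 also: 0% = DMSO-treated cells and 100% = Gossypol at 36 µM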
Chain of Nuclear receptor coactivator 2 (Homo sapiens) (Q15596 whole entry, looked up, the tested form may be a part): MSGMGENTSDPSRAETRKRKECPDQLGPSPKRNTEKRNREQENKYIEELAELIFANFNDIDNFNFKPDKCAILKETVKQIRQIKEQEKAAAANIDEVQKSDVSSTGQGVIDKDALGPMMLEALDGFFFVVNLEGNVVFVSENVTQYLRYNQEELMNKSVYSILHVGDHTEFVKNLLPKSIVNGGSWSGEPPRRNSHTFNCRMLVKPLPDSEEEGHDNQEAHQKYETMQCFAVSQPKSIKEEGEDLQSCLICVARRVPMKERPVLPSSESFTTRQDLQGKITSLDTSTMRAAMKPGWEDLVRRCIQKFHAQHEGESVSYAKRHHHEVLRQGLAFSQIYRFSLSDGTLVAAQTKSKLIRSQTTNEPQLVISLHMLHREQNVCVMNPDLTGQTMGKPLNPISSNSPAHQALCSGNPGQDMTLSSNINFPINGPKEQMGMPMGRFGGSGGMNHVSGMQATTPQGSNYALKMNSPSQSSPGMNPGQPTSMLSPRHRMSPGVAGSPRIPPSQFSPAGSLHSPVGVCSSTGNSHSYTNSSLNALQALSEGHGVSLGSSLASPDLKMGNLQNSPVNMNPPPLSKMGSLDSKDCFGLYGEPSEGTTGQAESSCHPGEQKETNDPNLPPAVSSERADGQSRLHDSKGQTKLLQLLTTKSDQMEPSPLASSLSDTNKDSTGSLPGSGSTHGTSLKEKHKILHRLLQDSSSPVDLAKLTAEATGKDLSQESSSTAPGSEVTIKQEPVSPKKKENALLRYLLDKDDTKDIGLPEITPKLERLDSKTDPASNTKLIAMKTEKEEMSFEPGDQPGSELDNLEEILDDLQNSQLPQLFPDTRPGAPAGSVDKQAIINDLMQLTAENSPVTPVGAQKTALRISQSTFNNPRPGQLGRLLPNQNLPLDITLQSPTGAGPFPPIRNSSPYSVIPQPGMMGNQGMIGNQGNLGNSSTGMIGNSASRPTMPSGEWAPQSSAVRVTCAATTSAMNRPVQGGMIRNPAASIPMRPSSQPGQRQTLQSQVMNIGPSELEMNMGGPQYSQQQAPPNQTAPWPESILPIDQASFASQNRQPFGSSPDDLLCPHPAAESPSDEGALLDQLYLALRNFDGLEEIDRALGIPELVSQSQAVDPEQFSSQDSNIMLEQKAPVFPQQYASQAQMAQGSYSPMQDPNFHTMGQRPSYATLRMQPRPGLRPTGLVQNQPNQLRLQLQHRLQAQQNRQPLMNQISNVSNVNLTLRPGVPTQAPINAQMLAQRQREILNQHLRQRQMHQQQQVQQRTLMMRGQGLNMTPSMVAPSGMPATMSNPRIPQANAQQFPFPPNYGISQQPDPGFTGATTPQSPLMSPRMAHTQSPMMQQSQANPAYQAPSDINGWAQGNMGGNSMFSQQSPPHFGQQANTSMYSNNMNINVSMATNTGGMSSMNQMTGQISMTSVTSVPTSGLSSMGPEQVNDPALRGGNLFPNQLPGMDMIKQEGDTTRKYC

| SMILES | inhibition [1] | inhibition [2] |
| --- | --- | --- |
| COc1ccccc1-c1cn[nH]c1-c1ccc(O)cc1O | 1.82% (inactive) | 11.9% (inactive) |
| CC1(C)CC(=O)C/C(=N/Nc2nc3ccccc3s2)C1 | -61.5% (inactive) | -13.5% (inactive) |
| Cc1ccc(NCC(=O)Nc2cccc(F)c2)cc1S(=O)(=O)N1CCCCCC1 | 15.9% (inactive) | 3.72% (inactive) |
| Cc1ccc(/C=C2/SC(=S)N(CCCC(=O)Nc3cc([N+](=O)[O-])ccc3O)C2=O)cc1 | 27.4% (inactive) | 49.7% (active) |
| Cc1ccc2sc(N(CCCN(C)C)C(=O)CN3C(=O)c4ccccc4C3=O)nc2c1C | -2.35% (inactive) | 3.74% (inactive) |
| CC(C)(C)c1ccc(C(=O)Nc2ccc(NC(=O)C(=O)O)cc2)o1 | -30% (inactive) | -15.8% (inactive) |
| COc1ccc(CN2C[C@H](COCc3ccccc3)Oc3cccc(N4CCCC4)c3S2(=O)=O)cc1 | -11% (inactive) | -6.23% (inactive) |
| COc1ccc(C2CC(c3cccs3)=NN2C(=O)CCl)cc1OC (stereo unspecified) | 42.5% (active) | 6.43% (inactive) |
| Cc1cc(C2=NNC(=NC3CC3)SC2)c(C)n1Cc1ccco1 | 78.6% (active) | 93.6% (active) |
| Cc1ccc(NC(=O)C2(C)CCN2C(=O)CC(c2ccccc2)c2ccccc2)cc1 (stereo unspecified) | -6.43% (inactive) | -7.67% (inactive) |
| O=C(O)c1cccc(CSc2nnc(-c3ccc(Cl)cc3)o2)c1 | 41.3% (active) | 43.1% (inactive) |
| COc1ccc2c(c1)/C(=C\c1cccc(/C=C3/C(=O)Nc4ccc(OC)cc43)n1)C(=O)N2 | 90.5% (active) | 76.2% (active) |
| COc1ccccc1CNS(=O)(=O)c1ccc(-c2cc(C)no2)cc1 | -13% (inactive) | -7.27% (inactive) |
